# Test results: ChEMBL document CHEMBL3988442, “University of Dundee, Small-Polar-MMV Screening Library” (2021)
# For some of these results: Potency and affinity values are given separately.
# Tests used:
# Design in all cases: scale not given: direction of the effect not stated beside the values
# [1] = target: Protein translocase subunit SecA (Escherichia coli (strain K12)) (UniProt P10408); assay: Assay to Identify E. coli SecA ATPase Inhibitors; format: functional; conditions: 30 µM
# [2] = target: T1, Ubiquitin-activating enzyme e1, putative (Leishmania donovani (strain BPK282A1)) (UniProt E9BSI1); assay: Leishmania donovani Ubiquitin Activating Enzyme (LdE1); format: functional; conditions: 30 µM
# T1 sequence (whole entry): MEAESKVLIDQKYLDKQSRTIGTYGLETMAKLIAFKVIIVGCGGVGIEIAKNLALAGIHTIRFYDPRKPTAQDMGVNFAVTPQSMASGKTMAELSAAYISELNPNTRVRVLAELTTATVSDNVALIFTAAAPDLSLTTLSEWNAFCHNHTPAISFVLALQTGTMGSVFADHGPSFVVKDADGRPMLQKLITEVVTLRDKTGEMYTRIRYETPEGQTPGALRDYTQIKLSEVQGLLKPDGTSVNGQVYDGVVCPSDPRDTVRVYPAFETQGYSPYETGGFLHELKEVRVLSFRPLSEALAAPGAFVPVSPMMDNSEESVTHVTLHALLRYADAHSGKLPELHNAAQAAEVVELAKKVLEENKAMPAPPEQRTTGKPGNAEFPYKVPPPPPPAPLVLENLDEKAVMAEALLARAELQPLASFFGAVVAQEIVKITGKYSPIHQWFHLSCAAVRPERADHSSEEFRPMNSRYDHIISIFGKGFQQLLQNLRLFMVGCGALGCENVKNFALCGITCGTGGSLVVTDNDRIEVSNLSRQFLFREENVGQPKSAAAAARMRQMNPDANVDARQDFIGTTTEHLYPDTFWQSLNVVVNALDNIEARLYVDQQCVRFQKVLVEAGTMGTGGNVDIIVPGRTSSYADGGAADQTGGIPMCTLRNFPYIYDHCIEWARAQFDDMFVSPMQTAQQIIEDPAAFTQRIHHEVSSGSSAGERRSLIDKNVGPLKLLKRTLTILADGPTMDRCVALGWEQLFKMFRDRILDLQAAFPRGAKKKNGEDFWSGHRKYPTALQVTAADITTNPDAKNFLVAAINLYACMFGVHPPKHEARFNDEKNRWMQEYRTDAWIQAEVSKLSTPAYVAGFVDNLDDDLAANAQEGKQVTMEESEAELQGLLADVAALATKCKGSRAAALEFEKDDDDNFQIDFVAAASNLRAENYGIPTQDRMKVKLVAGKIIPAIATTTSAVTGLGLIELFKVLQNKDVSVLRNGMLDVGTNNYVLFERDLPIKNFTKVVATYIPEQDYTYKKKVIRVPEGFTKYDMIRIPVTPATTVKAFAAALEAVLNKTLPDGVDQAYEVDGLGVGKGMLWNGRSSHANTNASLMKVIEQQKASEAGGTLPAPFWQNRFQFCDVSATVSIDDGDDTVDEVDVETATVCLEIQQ
# [3] = target: AMP-activated protein kinase, AMPK (Homo sapiens) (UniProt P54646+O43741+P54619+Q9UGJ0+Q9Y478+Q13131+Q9UGI9); assay: AMP-dependent Kinase enzyme assay. An in vitro enzyme assay that detects ADP turnover that is directly proportional to AMPK activity. This uses naive AMPK that is activated during the assay with MK-8722; format: functional; conditions: 30 µM
# [4] = target: Sialic acid-binding Ig-like lectin 9 (Homo sapiens) (UniProt Q9Y336); assay: Hs-Siglec9 ALPHAscreen SOP 20170721; conditions: 10 µM
# [5] = tested on: Trypanosoma cruzi; assay: Trypanosoma cruzi phosphomannomutase and mannose-1-phosphate guanylyltransferase assay; format: functional; conditions: 10 µM
# [6] = target: T2, Arginase-2, mitochondrial (Homo sapiens) (UniProt P78540); assay: in vitro enzyme assay to detect the production of urea directly proportional to the activity of Arginase II; format: functional; conditions: 33.3 µM; note: in the data most compounds retested in dose-response had high values
# T2 sequence (whole entry): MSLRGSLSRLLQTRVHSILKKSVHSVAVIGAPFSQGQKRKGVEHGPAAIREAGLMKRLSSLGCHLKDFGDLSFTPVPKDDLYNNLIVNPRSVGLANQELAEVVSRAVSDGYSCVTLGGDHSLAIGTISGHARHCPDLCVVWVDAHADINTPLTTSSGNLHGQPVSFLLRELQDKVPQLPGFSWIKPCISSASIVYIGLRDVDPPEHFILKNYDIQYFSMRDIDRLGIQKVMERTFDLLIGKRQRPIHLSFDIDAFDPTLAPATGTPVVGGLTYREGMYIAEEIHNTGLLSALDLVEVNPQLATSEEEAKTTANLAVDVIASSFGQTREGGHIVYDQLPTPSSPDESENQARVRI
# [7] = target: T3, Proteasome subunit beta (Trypanosoma cruzi) (UniProt O96673); assay: Trypanosoma cruzi proteasome chymotrypsin-like activity (TcProtChymo) assay.; note: in the data most compounds retested in dose-response had high values; format: functional; conditions: 9.37 µM
# T3 sequence (whole entry): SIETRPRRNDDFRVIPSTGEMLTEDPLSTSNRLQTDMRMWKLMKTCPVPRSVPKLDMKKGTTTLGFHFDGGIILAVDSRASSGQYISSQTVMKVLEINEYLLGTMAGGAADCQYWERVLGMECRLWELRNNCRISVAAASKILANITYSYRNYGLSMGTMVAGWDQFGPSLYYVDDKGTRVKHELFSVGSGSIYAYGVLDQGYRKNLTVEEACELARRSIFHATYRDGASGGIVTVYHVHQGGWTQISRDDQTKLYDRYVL
# [8] = species: Homo sapiens; assay: To identify inhibition of the IFN signalling (Jak-Stat) pathway via expression of an eGFP reporter gene under the control of an IFN-stimulated response element (ISRE) containing MxA promoter.; format: functional; conditions: 30 µM
# [9] = target: T4, Tyrosyl-tRNA synthetase, putative (Trypanosoma cruzi (strain CL Brener)) (UniProt Q4DSP6); assay: Trypanosoma cruzi tyrosyl tRNA synthetase (TcYRS) _High Tyrosine SOP; format: functional; conditions: 30 µM; note: in the data most compounds retested in dose-response had high values
# T4 sequence (whole entry): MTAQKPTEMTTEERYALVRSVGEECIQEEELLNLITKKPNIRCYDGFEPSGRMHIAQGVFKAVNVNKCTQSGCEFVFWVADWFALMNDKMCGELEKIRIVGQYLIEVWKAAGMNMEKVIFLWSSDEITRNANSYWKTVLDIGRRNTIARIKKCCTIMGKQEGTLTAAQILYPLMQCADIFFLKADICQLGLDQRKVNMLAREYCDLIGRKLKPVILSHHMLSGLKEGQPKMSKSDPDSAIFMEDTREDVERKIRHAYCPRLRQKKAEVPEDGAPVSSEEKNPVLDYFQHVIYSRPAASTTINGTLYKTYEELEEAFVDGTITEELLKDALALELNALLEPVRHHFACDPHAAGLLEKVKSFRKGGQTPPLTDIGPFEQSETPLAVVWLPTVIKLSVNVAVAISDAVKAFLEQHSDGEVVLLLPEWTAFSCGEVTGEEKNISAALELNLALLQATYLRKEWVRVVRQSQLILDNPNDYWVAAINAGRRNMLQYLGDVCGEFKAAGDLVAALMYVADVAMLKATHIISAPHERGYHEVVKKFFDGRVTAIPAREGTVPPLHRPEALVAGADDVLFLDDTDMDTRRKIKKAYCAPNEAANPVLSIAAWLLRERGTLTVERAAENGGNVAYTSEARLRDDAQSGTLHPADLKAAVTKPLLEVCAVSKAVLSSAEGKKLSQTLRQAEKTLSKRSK
# [10] = target: T4, Tyrosyl-tRNA synthetase, putative (Trypanosoma cruzi (strain CL Brener)); assay: Trypanosoma cruzi tyrosyl tRNA synthetase (TcYRS) SOP; format: functional; conditions: 30 µM
# [11] = target: Chromo domain-containing protein 1 (Saccharomyces cerevisiae (strain ATCC 204508 / S288c) (Baker's yeast)) (UniProt P32657); assay: ScCHD-1 Enzyme Inhibition Assay; format: functional; conditions: 30 µM; note: in the data most compounds retested in dose-response had high values
# Sequence of Chromo domain-containing protein 1 (Saccharomyces cerevisiae (strain ATCC 204508 / S288c) (Baker's yeast)) (P32657 whole entry, the tested form may be a part): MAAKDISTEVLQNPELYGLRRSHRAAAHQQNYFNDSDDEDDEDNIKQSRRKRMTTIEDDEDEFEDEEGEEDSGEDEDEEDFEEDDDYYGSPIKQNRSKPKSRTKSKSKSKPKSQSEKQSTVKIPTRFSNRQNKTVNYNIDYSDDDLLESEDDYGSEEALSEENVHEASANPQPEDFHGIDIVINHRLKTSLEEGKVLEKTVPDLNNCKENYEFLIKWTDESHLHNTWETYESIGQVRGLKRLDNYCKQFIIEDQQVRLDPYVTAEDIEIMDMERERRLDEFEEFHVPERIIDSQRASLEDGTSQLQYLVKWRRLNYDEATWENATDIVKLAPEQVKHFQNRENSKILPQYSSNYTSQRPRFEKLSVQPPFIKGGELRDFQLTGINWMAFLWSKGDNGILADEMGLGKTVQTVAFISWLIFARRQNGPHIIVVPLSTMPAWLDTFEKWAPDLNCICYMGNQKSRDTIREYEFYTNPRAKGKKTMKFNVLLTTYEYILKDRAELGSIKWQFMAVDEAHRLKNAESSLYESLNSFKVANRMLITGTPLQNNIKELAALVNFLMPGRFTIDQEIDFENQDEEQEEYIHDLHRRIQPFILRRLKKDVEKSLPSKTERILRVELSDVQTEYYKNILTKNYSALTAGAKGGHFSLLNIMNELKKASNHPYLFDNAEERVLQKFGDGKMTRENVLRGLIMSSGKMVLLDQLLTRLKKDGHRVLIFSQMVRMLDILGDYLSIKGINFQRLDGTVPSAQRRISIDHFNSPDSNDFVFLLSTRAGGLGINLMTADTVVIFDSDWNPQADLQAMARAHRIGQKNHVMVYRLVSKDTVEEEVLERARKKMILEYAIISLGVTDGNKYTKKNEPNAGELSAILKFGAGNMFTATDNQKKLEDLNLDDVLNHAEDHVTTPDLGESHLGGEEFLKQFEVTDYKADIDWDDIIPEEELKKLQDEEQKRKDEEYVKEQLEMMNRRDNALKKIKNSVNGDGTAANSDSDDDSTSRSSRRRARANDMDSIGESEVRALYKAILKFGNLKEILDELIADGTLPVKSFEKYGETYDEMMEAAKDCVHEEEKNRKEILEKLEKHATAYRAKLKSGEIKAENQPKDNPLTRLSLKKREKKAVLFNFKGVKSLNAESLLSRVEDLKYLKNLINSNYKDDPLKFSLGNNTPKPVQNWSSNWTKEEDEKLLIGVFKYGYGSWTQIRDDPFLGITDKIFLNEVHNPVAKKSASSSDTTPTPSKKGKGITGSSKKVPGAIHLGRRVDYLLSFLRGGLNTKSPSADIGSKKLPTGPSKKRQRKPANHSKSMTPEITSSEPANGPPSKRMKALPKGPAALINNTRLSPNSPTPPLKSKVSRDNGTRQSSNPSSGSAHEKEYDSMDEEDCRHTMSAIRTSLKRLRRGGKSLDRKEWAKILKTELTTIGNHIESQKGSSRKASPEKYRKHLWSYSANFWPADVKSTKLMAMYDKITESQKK
# Sequence of Sialic acid-binding Ig-like lectin 9 (Homo sapiens) (Q9Y336 whole entry): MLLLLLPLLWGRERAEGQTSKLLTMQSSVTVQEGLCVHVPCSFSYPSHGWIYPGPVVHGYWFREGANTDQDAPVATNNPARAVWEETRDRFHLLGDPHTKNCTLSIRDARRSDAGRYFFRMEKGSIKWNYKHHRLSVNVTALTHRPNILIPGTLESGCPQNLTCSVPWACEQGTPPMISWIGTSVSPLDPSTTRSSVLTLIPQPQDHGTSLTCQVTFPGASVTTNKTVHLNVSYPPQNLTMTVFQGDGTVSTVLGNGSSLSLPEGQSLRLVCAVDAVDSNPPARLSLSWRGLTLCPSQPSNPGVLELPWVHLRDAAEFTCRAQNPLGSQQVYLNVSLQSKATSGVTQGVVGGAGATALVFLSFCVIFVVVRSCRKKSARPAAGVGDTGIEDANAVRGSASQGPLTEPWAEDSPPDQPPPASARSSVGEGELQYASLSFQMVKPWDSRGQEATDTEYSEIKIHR
# Sequence of Protein translocase subunit SecA (Escherichia coli (strain K12)) (P10408 whole entry): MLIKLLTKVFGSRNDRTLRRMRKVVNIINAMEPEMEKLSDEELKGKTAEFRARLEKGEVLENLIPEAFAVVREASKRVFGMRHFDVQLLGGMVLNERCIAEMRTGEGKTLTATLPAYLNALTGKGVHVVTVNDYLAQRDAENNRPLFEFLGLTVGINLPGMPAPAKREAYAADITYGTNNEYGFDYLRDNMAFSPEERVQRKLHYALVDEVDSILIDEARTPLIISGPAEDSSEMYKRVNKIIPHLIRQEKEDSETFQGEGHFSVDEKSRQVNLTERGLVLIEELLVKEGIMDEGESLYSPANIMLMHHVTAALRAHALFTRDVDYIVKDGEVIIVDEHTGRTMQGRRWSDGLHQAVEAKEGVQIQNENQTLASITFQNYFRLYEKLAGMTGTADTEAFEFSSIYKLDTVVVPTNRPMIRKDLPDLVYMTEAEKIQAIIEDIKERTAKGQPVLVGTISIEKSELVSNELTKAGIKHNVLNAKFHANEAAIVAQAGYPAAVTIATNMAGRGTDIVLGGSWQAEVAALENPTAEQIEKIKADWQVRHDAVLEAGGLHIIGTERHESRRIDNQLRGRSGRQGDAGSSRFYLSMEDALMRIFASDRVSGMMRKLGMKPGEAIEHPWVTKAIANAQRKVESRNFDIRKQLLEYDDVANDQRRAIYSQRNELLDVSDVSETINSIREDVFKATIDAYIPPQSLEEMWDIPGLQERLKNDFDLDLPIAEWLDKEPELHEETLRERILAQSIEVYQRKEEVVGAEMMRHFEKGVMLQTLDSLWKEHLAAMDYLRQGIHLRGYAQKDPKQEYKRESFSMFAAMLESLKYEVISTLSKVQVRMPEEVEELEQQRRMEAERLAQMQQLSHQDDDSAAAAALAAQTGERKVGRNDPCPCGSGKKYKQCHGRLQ
Structure (SMILES),Percent Effect [1] [%],Percent Effect [2] [%],Percent Effect [3] [%],Percent Effect [4] [%],Percent Effect [5] [%],Percent Effect [6] [%],Percent Effect [7] [%],Percent Effect [8] [%],Percent Effect [9] [%],Percent Effect [10] [%],Percent Effect [11] [%]
Cc1nc(C)n(CC2CCCN2CC(=O)NCc2ccco2)n1 (stereo not given),-0.786,2.74,1.19,4.18,0.979,-1.36,13.8,6.45,1.07,-2.5,-3.99
COCC(c1cccc(C(F)(F)F)c1)N(C)C(=O)c1ccncc1 (stereo not given),-4.42,21.1,-0.328,-2.24,8.46,-4.21,23.2,26.2,8.33,21.9,-14.7
CCc1n[nH]c(C2CN(C(=O)c3cc4c(s3)CCCC4)CCO2)n1 (stereo not given),-1.02,20.2,0.0672,-4.74,-6.33,-0.76,6.96,30.5,1.48,8.86,-5.65
Cc1cc(=O)n2ncnc2n1CC(O)c1cc(F)ccc1F (stereo not given),-4.1,18.4,1.21,-4.45,5.55,1.18,15.6,6.3,5.32,20.8,-3.49
COCCN1CCC(NCc2cccnc2)C1 (stereo not given),-5.87,-2.6,-0.869,-1.42,-5.06,2.49,5.74,16.6,1.94,-4.88,-3.65
CC1CN(Cc2noc(C3CC3)n2)CCN1Cc1nccn1C (stereo not given),-5.15,2.53,-12.8,3.3,5.19,-2.66,1.72,8.77,6.4,11.4,-1.35
COc1cccc(CCNC(=O)CN2CCCC2c2noc(C)n2)c1 (stereo not given),-2.79,8.11,1.21,-0.359,-5.48,7.21,2.51,20.8,7.92,11,-1.21
Cc1ccc(C(=O)NC2CCN(Cc3noc(CC(C)C)n3)CC2)s1,-4.45,2.6,3.54,0.891,-8.75,-8.28,8.82,29.7,-3.23,1.24,-1.38
Cc1ccc(C2CCCCCN2Cc2cn(C)nc2C)s1 (stereo not given),-9.52,18.2,0.0483,-1.66,1.48,-4.52,9.92,-5.04,0,14.1,-7.58
Cc1nn(C)c(Cl)c1C1CCCN1CC(=O)NCc1ccccn1 (stereo not given),-0.227,1.27,8.81,-1.21,0.513,-0.215,12.2,22.5,4.17,10.1,3
CSCCC1c2nc[nH]c2CCN1Cc1cc(Cl)ccc1O (stereo not given),-4.06,-2.67,-4.48,3.19,2.63,0.521,18.3,35.7,12.6,23.5,-0.295
CC(C)S(=O)(=O)c1nnc(CCNC(=O)OC(C)(C)C)o1,-7.35,4,2.34,-6.84,-5.3,-9.33,14.1,17.5,3.17,2.56,-8.11
CC(C)n1c(C2CCCN(Cc3ccnn3C)C2)nc2ccccc21 (stereo not given),-5.27,5.33,6.84,4.6,6.5,-1.63,6.78,18.1,2.13,14.1,-3.27
O=C(CCc1cc2n(n1)CCCN(C(=O)c1ccccn1)C2)NC1CC1,-2.88,4.17,-1.28,15.3,4.76,21.2,7.89,-15.2,4.21,5.13,-4.34
CN(C)C(=O)CN1C[C@@H]2CC[C@H](C1)N(Cc1cccc(Cl)c1Cl)C2,6.03,2.74,1.3,-0.255,2.58,-19.6,22.5,14,10.4,25.9,0.27
CCc1ccc(OCC(O)CN2CCN(S(C)(=O)=O)CC2)cc1 (stereo not given),-7.02,7.79,3.94,-12.9,-6.56,-3.58,3.96,16,0.952,2.35,-21.6
Cc1nccn1C1CCCN(C(=O)c2cc(O)nc3ccccc23)C1 (stereo not given),-2.57,12.7,-7.86,5.85,-1.98,-4.18,-4.34,-4.23,6.4,13.9,-5.76
Cc1ccc(CN2CCN(CC3CC3)[C@@H]3CS(=O)(=O)C[C@@H]32)cc1C,-7.02,5.33,-1.63,3.97,-7.11,2.08,15.5,2.7,-2.73,8.64,-5.38
COc1ncccc1NC(=O)C1CC(=O)N(Cc2ccccn2)C1 (stereo not given),-1.71,10.5,4.85,-1.28,-4.97,-2.37,22.3,-2.21,4.25,13,-2.98
CCOC1CCCN(C(=O)c2cnc3c(cnn3C3CCCC3)c2)C1 (stereo not given),-4.83,0,2.09,0.582,-2.93,-2.66,-2.38,24.1,1.48,-8.86,-4.24
